# Screening data from PubChem.
# Compounds with a hit are over-represented: about 3.1% of the library has one in this group of screens.
# PMP22 txn: modulates PMP22 transcription in S16 Schwann cells | S16 Pmp22-F2sN Schwann cells, FLuc/NLuc coincidence luminescence, 24 h | 2% of 43,000 active | AID 1508649 | Potency, µM (series often up to 57.5 µM), for inactives: at the highest dose activity change, negative = inhibition, usual class: inhibitors; active = clear falling dose curves in both reporters; inconclusive = both reporters move, but less clearly or upward; inactive = either reporter flat; the % is the NLuc reporter signal; also: potency is read from the fitted curve at half-maximal effect; % is scaled to controls: 0 for no effect and ±100 for the full control effect
#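 Reporter cells (S16 Pmp22-F2sN, 500–1,000 per well) exposed to compounds for 24 h, 37C, 5% CO2; lysis with FLuc read after 10 min, then Stop&Glo and NLuc read after 10 min.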
# p53null 39C tox: selectivity test: cytotoxicity in p53 null cells, nonpermissive temperature | H1299 p53-null (neo) cells, 39C, ATPlite viability, 24 h | Potency, µM (top dose mostly 46.1 µM), without a hit: top-dose activity, negative = cell killing, hits mostly cytotoxic | 0.97% of 55,000 active | AID 904;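 also: potency is read from the fitted curve at half-maximal effect; 0% = DMSO only and -100% = full killing by 100 µM tamoxifen; nearly all actives have a fitted effect of over 50% in size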
#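 Concentration-response (up to 46 uM) was run for 24 h at the nonpermissive 39C on H1299-p53A138V or H1299-neo cells. ATP content was measured with ATPlite luminescence. AC50 values were Hill-modeled after normalizing between DMSO and 100 uM tamoxifen killing.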
# OvCa metastasis: blocks SKOV3ip1 adhesion and invasion in omental model. SKOV3ip1-GFP adhesion/invasion on 3D omental model, fluorescence. Potency, µM (doses to about 45.8 µM), without a hit: at the highest dose activity change, negative = inhibition, hits mostly inhibitors. 0.1% of 46,000 active. AID 1963576;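 also: potency is read from the fitted curve at half-maximal effect; plate controls were DMSO wells for no effect and tomatine positive control wells for full effect; nearly all actives have a fitted effect of over 65% in size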
#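 A 3D layer of primary human omental fibroblasts, mesothelial cells, fibronectin and collagen I, grown 48 hr, received SKOV3ip1-GFP cells in serum-free medium plus compounds at 0.36-46 umol/L. After 2 hr RT and 16 hr 37 C, fixed adherent GFP cells were counted; normalized to DMSO and tomatine.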
# p53null 32C kill: selectivity test: cytotoxicity in p53 null cells, permissive temperature. 0.62% of 55,000 active. Potency, µM (series often up to 46.1 µM), for inactives: top-dose activity change, negative = cytotoxicity, usual class: cytotoxic. H1299-neo p53 null cells, ATP luminescence, 24 h, 32C;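 also: potency is read from the fitted curve at half-maximal effect; 0% = DMSO only and -100% = full killing by 100 µM tamoxifen; nearly all actives have a fitted effect of over 55% in size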
#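 Cells lacking p53 (H1299-neo) are plated at 600 per well and allowed to settle overnight at 37C. Test compounds (up to 46 uM) are added and held 24 hours at 32C, then ATP is quantified by luminescence.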
# S16 F2sN tox: cytotoxicity in S16 Pmp22-F2sN Schwann cells; Potency, µM (doses to about 57.5 µM), for inactives: at the top dose activity change, negative = cytotoxicity, actives largely listed as cytotoxic; S16 Pmp22-F2sN Schwann cells viability, CellTiter-Glo, 24 h; AID 1508642; 0.48% of 43,000 active; also: potency is read from the fitted curve at half-maximal effect; % is scaled to controls: 0 for no effect and ±100 for the full control effect; nearly all actives have a fitted effect of over 65% in size
#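 Viability was measured by CellTiter-Glo luminescence (15 min, room temperature). This followed 24 h at 37 °C of compound exposure (23 nL pin transfer) in S16 Pmp22-F2sN Schwann cells, 500-1,000 per well.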
# pS6 MEF inh: reduces mTORC1 signaling in Tsc2 and p53 null MEF cells. 0.78% of 44,000 active. Potency, µM (titrated, usually from 38.3 µM), for the others: at the highest dose activity change, negative = inhibition, most hits filed as inhibitors. Tsc2-/- p53-/- MEF, phospho-rpS6 immunofluorescence/PI, 24 h. AID 493208;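 also: potency is read from the fitted curve at half-maximal effect; plate controls were DMSO for no effect and rapamycin for full effect; nearly all actives have a fitted effect of over 50% in size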
#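 Compounds act on Tsc2-/-, p53-/- fibroblasts carrying an empty vector for 24 h before fixation and dual staining for phospho-S6 and DNA (propidium iodide). Values are percentages of cells above a rapamycin-defined pS6/PI threshold.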
# NLuc sat counter: NanoLuc enzyme inhibition artifact for PMP22 screen; shares compounds with PMP22 txn; Secreted NLuc enzyme (filtered S16 cell medium), Nano-Glo luminescence; Potency, µM (titrated, usually from 57.5 µM), for the others: at the highest dose activity change, negative = inhibition, most hits filed as inhibitors; 4% of 690 active; AID 1508638; also: potency is read from the fitted curve at half-maximal effect; % is scaled to controls: 0 for no effect and ±100 for the full control effect
# NLuc Km ctr: inhibits NanoLuc under Km conditions, PMP22 counter-screen. 5% of 690 active. shares compounds with PMP22 txn. secreted NLuc enzyme, coelenterazine luminescence, Km conditions. Potency, µM (titrated, usually from 57.5 µM), for the others: at the highest dose activity change, negative = inhibition, usual class: inhibitors; also: potency is read from the fitted curve at half-maximal effect; % is scaled to controls: 0 for no effect and ±100 for the full control effect
# FLuc ctr PMP22: inhibits firefly luciferase, PMP22 counter-screen; shares compounds with PMP22 txn; purified P. pyralis FLuc, luminescence, 10 min; Potency, µM (highest dose often 57.5 µM), for inactives: top-dose activity, negative = inhibition, most hits filed as inhibitors; 690 tested, under 10 active; also: % of control where 0% means no effect
# Target sequence (P08659 whole entry, looked up): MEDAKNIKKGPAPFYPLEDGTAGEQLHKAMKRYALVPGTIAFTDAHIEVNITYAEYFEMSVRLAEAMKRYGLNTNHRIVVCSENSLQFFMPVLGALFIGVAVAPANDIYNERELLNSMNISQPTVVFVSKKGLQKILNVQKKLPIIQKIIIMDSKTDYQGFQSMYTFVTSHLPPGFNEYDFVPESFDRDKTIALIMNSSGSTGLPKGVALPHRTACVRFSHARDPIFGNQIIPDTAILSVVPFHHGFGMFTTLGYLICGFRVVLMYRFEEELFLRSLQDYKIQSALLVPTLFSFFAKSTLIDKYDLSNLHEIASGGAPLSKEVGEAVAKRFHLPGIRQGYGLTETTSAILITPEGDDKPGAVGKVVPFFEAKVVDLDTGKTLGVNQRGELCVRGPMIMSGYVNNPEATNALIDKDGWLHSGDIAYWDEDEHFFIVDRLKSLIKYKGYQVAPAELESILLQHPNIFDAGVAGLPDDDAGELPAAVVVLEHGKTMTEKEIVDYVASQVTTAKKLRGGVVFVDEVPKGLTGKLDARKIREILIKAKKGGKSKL
# S16 viab conf: confirmation of cytotoxicity in S16 Pmp22-F2sN Schwann cells (luciferase reporters placed in the Pmp22 gene). shares compounds with PMP22 txn. S16 Schwann cells viability, CellTiter-Glo ATP luminescence, 24 h. Potency, µM (titrated, usually from 57.5 µM), inactives show at the top dose activity change, negative = viability loss, actives largely listed as cytotoxic. 7% of 690 active. AID 1508641; also: potency is read from the fitted curve at half-maximal effect; % is scaled to controls: 0 for no effect and ±100 for the full control effect
# PMP22 txn cnf: confirmation of modulators of PMP22 gene transcription in S16 cells; shares compounds with PMP22 txn; S16 Schwann cells Pmp22-F2sN, dual luciferase, 24 h; Potency, µM (titrated, usually from 57.5 µM), for inactives: at the highest dose activity change, negative = inhibition, hits mostly inhibitors; 22% of 690 active; AID 1508646; active = clear falling dose curves in both reporters; inconclusive = both reporters move, but less clearly or upward; inactive = either reporter flat; the % is the FLuc reporter signal; also: potency is read from the fitted curve at half-maximal effect
# Active calls of the source: *; i = inactive; u = inconclusive; x = not tested or not shown; [ ] = dose if it differs, or a comment. Unless noted, calls follow the shape of the dose curve; as a rule, active = well fitted curve in the direction sought with a large enough effect; inconclusive = small, poorly fitted or top-dose-only effect, or another doubt; inactive = no such curve, though single readings can be large; an effect the other way counts as inactive or inconclusive.
SMILES,PMP22 txn,p53null 39C tox,OvCa metastasis,p53null 32C kill,S16 F2sN tox,pS6 MEF inh,NLuc sat counter,NLuc Km ctr,FLuc ctr PMP22,S16 viab conf,PMP22 txn cnf
Cc1ccc(C)c(NC(=O)C2CCCN(S(=O)(=O)c3c(C)noc3/C=C/N(C)C)C2)c1 (centres undefined),u,23%,-17%,43%,3%,-26%,u,u,3%,-6%,-5%
CN(C)c1nc(Cc2ccc(NC(=O)c3ccc(C(F)(F)F)cc3)cc2)nc(N(C)C)c1CC(=O)O,x,x,-4%,x,x,x,x,x,x,x,x
O=C(Nc1nnc(-c2cc(Cl)ccc2Cl)o1)c1ccc2c(c1)OCCO2,-4%,-41%,7%,-5%,6%,u,x,x,x,x,x
CC(C)Nc1cc(C(F)(F)F)cc2nc(NC(=O)c3cccnc3)nn12,x,x,-1%,x,x,x,x,x,x,x,x
Cc1ccc(S(=O)(=O)Nc2cc3c(cc2N2CCOCC2)n(C)c(=O)n3C)c(C)c1,15µM*,-16%,10%,1%,u,2%,-4%,-3%,5%,-9%,-45%
Cc1ccc(CCNC(=O)c2ccc(Nc3nc4ccccc4n4nnnc34)cc2)cc1,u,-27%,2%,-6%,-10%,1%,-13%,1%,-3%,24µM*,u
CCc1ccc(-c2cc(C)no2)cc1S(=O)(=O)NCc1ccc(OC)cc1,6µM*,u,-29%,-19%,2%,u,u,u,-18%,-11%,u
S=C(NCc1ccc2c(c1)OCO2)N1CCN(c2ncnc3c2oc2ccccc23)CC1,x,x,-9%[92.2 µM],x,x,x,x,x,x,x,x
CCCOc1cccc(C(=O)Nc2cccc(NC(=O)c3ccc(Cl)cc3Cl)c2)c1,-10%,-4%,-7%,-4%,u,10%,x,x,x,x,x
Cc1ccc(Sc2c(C)nn(C(=O)c3ccc(Cl)cc3)c2C)cc1,-14%,9%,-15%,13%,-6%,4%,x,x,x,x,x
FC(F)(F)c1ccc(C=Cc2nc(COc3ccc(CCCCn4ccnn4)cc3)co2)cc1,x,x,5%,x,x,x,x,x,x,x,x
Nc1c(C(=O)Nc2ccc(C(=O)O)cc2)sc2nc3c(cc12)CCCC3,11%,u,8%,u,3%,-6%,x,x,x,x,x
O=S(=O)(c1ccccc1)c1nc(-c2cccs2)oc1N1CCCCC1,u,-9%,i,-1%,-19%,-6%,x,x,x,x,x
